Results taken from PubChem BioAssay AID1376 (SRMLSC, 2008).
In all, about 220,000 compounds went through this assay and about 530 (0.24%) were called active. Shown is part of a subset that was picked to be rich in actives. Entries with a potency or affinity are not part of this list. A number with no mark means an inactive call. Rule as the data show it: active = inhibition above about 13%; inconclusive = no clear call, values can overlap the other calls; inactive = below that.

molecular target: Bifunctional protein GlmU (Mycobacterium tuberculosis (strain ATCC 25618 / H37Rv)) (UniProt P9WMN3); assay: inhibition of mycobacterial GlmU enzyme – biochemical, glucosamine-1-phosphate acetyltransferase (AID 1376);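 also: 0% = complete reaction with vehicle and 100% = reaction without substrate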; conditions: M. tuberculosis GlmU acetyltransferase enzyme assay; stronger effect = higher value;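 tested at 30 µM in the primary screen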
Sequence (P9WMN3 whole entry, looked up): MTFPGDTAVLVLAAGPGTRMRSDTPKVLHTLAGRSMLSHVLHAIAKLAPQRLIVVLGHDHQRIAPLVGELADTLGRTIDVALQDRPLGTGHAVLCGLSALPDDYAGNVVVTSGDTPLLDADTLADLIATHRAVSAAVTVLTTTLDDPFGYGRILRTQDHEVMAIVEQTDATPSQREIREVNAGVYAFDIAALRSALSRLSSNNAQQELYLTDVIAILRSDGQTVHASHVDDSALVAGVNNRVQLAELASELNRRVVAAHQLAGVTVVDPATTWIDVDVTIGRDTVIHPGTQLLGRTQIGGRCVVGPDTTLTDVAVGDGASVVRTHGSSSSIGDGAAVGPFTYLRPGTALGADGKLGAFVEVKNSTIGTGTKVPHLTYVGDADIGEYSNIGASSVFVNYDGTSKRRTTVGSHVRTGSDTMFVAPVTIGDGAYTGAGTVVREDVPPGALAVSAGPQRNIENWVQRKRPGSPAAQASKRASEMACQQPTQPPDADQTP

| SMILES | inhibition |
| --- | --- |
| CCCCCCCCCCCC(=O)N/N=C/c1ccco1 | 2.22% |
| Cc1cccc(NC(=O)Cn2cnc3c(oc4ccccc43)c2=O)c1C | 3.4% |
| COc1ccc(C(=O)CSc2n[nH]c(-c3ccco3)n2)cc1 | 4.52% |
| Cc1cc(C)c(C#N)c(SCC(=O)c2ccc(Cl)cc2Cl)n1 | 14.2% (active) |
| CCNc1cc(Nc2c(C)n(C)n(-c3ccccc3)c2=O)c([N+](=O)[O-])c2nonc12 | 2.95% |
| CCOC(=O)C1=C(NC#N)OC(C)=C(C)C1c1ccc(O)cc1 (centres undefined) | -6.11% |
| CC[n+]1c(/C=C/c2ccc(N(C)C)cc2)ccc2ccccc21 | 2.12% |
| S=C(NCCc1ccccn1)Nc1cccc(Cl)c1 | 2.84% |
| COC(C(=O)NCc1ccc(C)cc1)c1ccccc1 (centres undefined) | -0.55% |
| COc1cccc(OC)c1C(=O)NC(=S)NNC(=O)[C@H]1C[C@@H]1c1ccccc1 | 3.93% |
| CCc1ccccc1NC(=O)c1ccc(CN2CCC(Cc3ccccc3)CC2)cc1 | 3.49% |
| O=C(O)C(c1ccccc1)c1ccccc1 | 4.26% |
| Cc1ccc(N2C(=O)c3cccc4c(C(=O)O)ccc(c34)C2=O)cc1 | -2.11% |
| COc1ccc(/C=N/NC(=O)CN(CCc2ccccc2)S(=O)(=O)c2ccc(NC(C)=O)cc2)cc1OC | 1.25% |
| O=C1N=c2ccccc2=C1c1sc(=S)n(NC(=O)c2ccccc2)c1O | 13.4% (active) |
| COc1ccccc1CNC(=O)CCS(=O)(=O)c1ccc2c(c1)CCCN2C(C)=O | 15.2% (active) |
| Cc1noc(C)c1C(=O)N1CCCc2ccccc21 | -6.07% |
| O=C1N=C(N2CCOCC2)S/C1=C1\C(=O)N(Cc2ccccc2)c2ccccc21 | 0.6% |
| O=C(O)c1ccccc1C(=O)Nc1cccc([N+](=O)[O-])c1 | 17.2% (active) |
| Cc1cccc2cc(/C=N/NC(=O)[C@H]3C[C@@H]3c3ccccc3)c(Cl)nc12 | -1.46% |
| Nc1c(C(=O)O)ccc2c1C(=O)c1ccccc1C2=O | 5.83% |
| CCCNC(=O)Cn1sc2nc(C)cc(C)c2c1=O | 9.09% |
| CCCCNC(=O)Oc1cc(CCl)on1 | -3.53% |
| CC(C)C(=O)N1CCN(c2ccc(NC(=O)c3cccs3)cc2)CC1 | -0.11% |

| SMILES | inhibition |
| --- | --- |
| Cc1nc(NC(=O)CCCC(=O)Nc2nc(C)c(C)s2)sc1C | 13.9% (active) |
| Cc1ccc(/C=N\NC(=O)C2CC(=O)N(c3ccccc3)C2)o1 (centres undefined) | 3.39% |
| O=C(COC(=O)c1cccs1)NCC1CCCCC1 | -4.05% |
| COC(=O)Cc1c(C)c2ccc(OCc3nn[nH]n3)c(C)c2oc1=O | 0.72% |
| Cc1ccc(N2C(=O)CSCC2=O)cc1 | -0.48% |
| C/C(=N\OCc1ccccc1C#N)c1cc2ccccc2o1 | -1.63% |
| O=C(Nc1ccccc1)c1ccc2nsnc2c1 | 19.3% (active) |
| CCC(=O)N1CCC2(CC1)Oc1ccc(Cl)cc1C(=O)C21CC(c2ccccc2)=NO1 (centres undefined) | 3.83% |
| COCCNc1nc(SCc2ccccc2)nc2sc3c(c12)CCC3 | -0.26% |
| CC(=O)Nc1ccc(NS(=O)(=O)c2ccc(Cl)c(C(=O)O)c2)cc1 | -0.86% |
| CC(C)Cn1c(-c2csc(C(C)C)c2)n[nH]c1=S | -2.74% |
| O=C(Nc1ccccc1)c1ccccc1N=Cc1ccccc1O | -2.01% |
| O=C(O)c1cc(N=Nc2c(O)ccc3ccccc23)cc(C(=O)O)c1 | 25.6% (active) |
| Oc1c(Cl)cc(Cl)cc1Sc1cc(Cl)cc(Cl)c1O | 13.1% (active) |
| O=C(O)C1Nc2ccc(OC(F)(F)F)cc2C2C=CCC12 (centres undefined) | 13.1% (active) |
| Cc1cc(C(C)(C)C)oc1C(=O)N(CC(=O)NC1CCCC1)Cc1ccccc1 | -0.33% |
| CCSc1nnc(NS(=O)(=O)c2ccc(C)cc2)s1 | -1.65% |
| O=C(CSc1nnc(-c2cccs2)n1-c1ccccc1)NCc1ccc2c(c1)OCO2 | 4.61% |
| c1ccc2oc(-c3[nH]ncc3CN3CCSCC3)cc2c1 | 0.41% |
| O=C(NCCO)Nc1ccc2nc(-c3ccco3)c(-c3ccco3)nc2c1 | 19.4% (active) |
| CCOC(=O)C1Nc2c(F)cc(C)cc2C2C=CCC12 (centres undefined) | 3.49% |
| Fc1ccc(OCc2nn3c(Cn4nnc5ccccc54)nnc3s2)cc1 | 3.23% |
| Cc1ccc(S(=O)(=O)N2CCN(c3ccccn3)CC2)cc1 | 3.12% |
| CC(=O)N=c1sc2ccccc2n1C | -1.3% |

| SMILES | inhibition |
| --- | --- |
| CCC(=NC(C)c1ccccc1)c1c(O)n(C)c(=O)n(C)c1=O (centres undefined) | -3.09% |
| Cc1c(N=Nc2c(-c3ccc([N+](=O)[O-])cc3)[nH]n(C(N)=S)c2=O)cccc1[N+](=O)[O-] | 14.5% (active) |
| COC1=C(OC)C(=O)C(CCCCCCCCCCO)=C(C)C1=O | -5.02% |
| O=C(N/N=C/C=C/c1ccc(Br)cc1)C(O)c1ccccc1 (centres undefined) | -4.11% |
| Oc1ccc(NCc2ccccc2OCc2ccccc2)cc1 | 1.63% |
| O=C(CN(C(=O)c1cc2c(s1)CCC2)C1CCCC1)NCc1cccs1 | 5.33% |
| COc1ccc(Cc2c(O)nc(SCC(=O)c3ccc(OC)cc3)[nH]c2=O)cc1 | 2.96% |
| COc1ccccc1C(=O)O/N=C(\N)c1ccccn1 | 6.05% |
| COc1ccc(NC(=O)c2ccccc2-c2ccccc2)c(C)c1 | -1.21% |
| Cc1ccc(N2C(=O)c3ccccc3C2C(=O)c2ccc(O)cc2O)cc1 (centres undefined) | 13.2% (active) |
| O=C(CSc1nc2ccccc2n1CCc1ccccc1)NC1CC1 | 0.08% |
| Cc1ccc(NC(=O)CC2=NC(=O)C(CC(=O)Nc3ccccc3C)S2)cc1 (centres undefined) | 0.67% |
| Cc1cc2c(o1)CC(C)(C)CC2=O | 1.91% |
| COC(=O)c1cc(C#N)c(Oc2ccc(OC)cc2)nc1C | 8.02% |
| O/C(=C\Sc1nnc(Cc2ccccc2)o1)c1ccc(Br)cc1 | 9.57% |
| O=C(O)Cn1nc(-c2ccccc2)oc1=O | 12.9% (active) |
| COc1ccc(CN2CCOCC2)c(C)c1C | -2.85% |
| N=C1/C(=C/c2ccc(-c3cccc(C(=O)O)c3)o2)C(=O)N=C2SC=C(c3ccccc3)N12 | 53.6% (active) |
| CCCC(=O)Nc1cc(C(=O)O)ccc1S(=O)(=O)c1ccc(Cl)cc1 | 0.49% |
| O=C(/C=C/NNC(=O)c1ccc(Br)cc1)c1ccccc1 | -0.31% |
| Cc1c(C(=O)O)sc2nc(CSc3nnc(-c4ccc(F)cc4)n3C)[nH]c(=O)c12 | -3.36% |
| CCC(C)(NC(=O)c1ccccn1)C(=O)NC1CCCC1 (centres undefined) | -1.49% |
| NC(=O)CSc1nc(-c2ccccc2)nc2c1CCCC2 | -3.87% |
| CCn1c(SCC(=O)c2ccc(Cl)cc2)nnc1-c1cccs1 | -2.46% |

| SMILES | inhibition |
| --- | --- |
| CC(OC(=O)c1ccco1)C(=O)NC1CCCCC1 (centres undefined) | -0.47% |
| Cc1nn(Cc2c(Cl)cccc2Cl)c(C)c1NC(=O)CCCn1nc([N+](=O)[O-])c(Cl)c1C | 0.47% |
| Cc1ccc(N2C(=O)c3ccccc3C2C(=O)c2ccc(C)c(C)c2O)cc1 (centres undefined) | -5.61% |
| COC(=O)CCC(=O)NC(=S)Nc1ccccc1F | -2.07% |
| CCCCCCn1c(CN2CCN(CCO)CC2)nc2c1c(=O)n(C)c(=O)n2C | 2% |
| Cc1ccccc1C(=O)NNC(=S)NC(=O)c1cccnc1 | 4.43% |
| CCn1c(Cc2ccccc2)nnc1SCc1cccc(C(=O)O)c1 | 1.34% |
| CCOc1ccc(C(=O)SC2=NCCS2)cc1 | 8.72% |
| Cc1nc2c(=O)n(-c3ccc(F)c(Cl)c3)nc(C)c2s1 | -1.25% |
| O=C(COc1ccc(S(=O)(=O)NC2CCCCC2)cc1)N1CCN(c2ccc(F)cc2)CC1 | -2.74% |
| Cn1cnnc1SCc1ccc(C(=O)N/N=C(\CCC(=O)O)c2ccc(C(C)(C)C)cc2)cc1 | -2.55% |
| CC(CCc1ccccc1)NC(=O)c1cccc([N+](=O)[O-])c1 (centres undefined) | 13.1% (active) |
| N#CCCN(Cc1cccnc1)C(=S)NC(=O)C1CC1 | -4.01% |
| O=C(c1cccs1)N1CCN(c2ncccn2)CC1 | -2.05% |
| CCOC(=O)C1CCN(c2nc(C)cc(C)c2C#N)CC1 | -1.41% |
| O=S1(=O)c2ccccc2N=NN1Cc1ccc(Cl)cc1 | 8.76% |
| NC(=O)c1ccccc1NC(=O)Nc1ccc(F)c(Cl)c1 | -5.33% |
| Cc1nn(Cc2c(F)cccc2Cl)c(C)c1NC(=O)C1CC1 | 1.68% |
| Cc1cc(C)c2c(=O)n(CC(=O)Nc3cccc(Cl)c3C)sc2n1 | 3.9% |
| N#CC(c1nc2ccccc2nc1OCCO)S(=O)(=O)c1ccccc1 (centres undefined) | 12.9% (active) |
| CC(c1ccccc1)N1CC(C(=O)N2CCN(c3ccccc3)CC2)CC1=O (centres undefined) | -1.56% |
| Cc1ccc(NC(=O)Cn2sc3nc(C)cc(C)c3c2=O)c(Cl)c1 | 2.26% |
